# Bioassay records deposited in PubChem by National Center for Advancing Translational Sciences (NCATS).
# Only some compounds are listed: those with a hit (about 19% of all), similar ones and a draw of the others.
# KB-V1 cytotox = kills drug-selected multidrug resistant KB-V1 cells; Potency, µM (titrated, usually from 46.1 µM), actives largely listed as cytotoxic; KB-V1 MDR cells viability, CellTiter-Glo, 72 h; actives 3.4% (n = 400,000); also: nearly all actives have a fitted effect of over 60% in size
#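 Luminescent ATP read-out (CellTiter-Glo, 10 min) measures survival of drug-selected KB-V1 MDR cells after 72 h, 37 degrees C compound exposure. Medium: phenol-red-free DMEM, 10% FBS. Values from fitted concentration-response curves.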
# HT1080-NT tox = kills 2HG-producing HT-1080-NT fibrosarcoma cells. Potency, µM (doses to about 46.1 µM), inactives show at the highest dose activity, negative = less viability, hits mostly cytotoxic. actives 1.6% (n = 360,000). HT-1080-NT fibrosarcoma viability, CellTiter-Glo ATP luminescence, 48 h;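 also: NT is the 2HG producing partner of a matched IDH1 knockdown line; 0% = DMSO-treated cells and -100% = media-only wells without cells; nearly all actives have a fitted effect of over 55% in size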
#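 Toxicity toward the 2HG-producing NT line was scored as %Activity, normalised to DMSO and no-cell wells, from CellTiter-Glo luminescence after 48 hours' treatment.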
# KB-3-1 cytotox = kills parental KB-3-1 adenocarcinoma cells | KB-3-1 viability, CellTiter-Glo ATP luminescence, 72 h | Potency, µM (highest dose often 46.1 µM), most hits filed as cytotoxic | actives 1.4% (n = 400,000) | AID 1347075; also: nearly all actives have a fitted effect of over 60% in size
#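 Viability of parental KB-3-1 cells, measured by CellTiter-Glo luminescence, followed a 72 h incubation at 37 °C with pinned compounds in phenol-red-free DMEM containing 10% FBS.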
# DT40 TDP1 no CPT = qHTS for Inhibitors of human tyrosyl-DNA phosphodiesterase 1 (TDP1): qHTS in cells in absence of CPT. AID 686978, 2013. DT40 Tdp1-/- hTDP1 cells, no CPT, ATP luminescence, 48 h. actives 15% (n = 420,000). Potency, µM (highest dose often 46.2 µM), for inactives: at the highest dose activity change, negative = growth inhibition, most hits filed as inhibitors; also: nearly all actives have a fitted effect of over 55% in size
#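 Chicken DT40 Tdp1-/- cells stably complemented with human TDP1 were seeded at 400 cells/well with DMSO in place of 20 nM camptothecin. After compound pinning, cells grew at least 48 hr at 37 °C; viability read by CellTiter-Glo luminescence.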
# DT40 TDP1 CPT = DT40-hTDP1 cell growth loss with CPT | chicken DT40 Tdp1-/-;hTDP1 cells + 20 nM CPT, ATP luminescence, 48 h | Potency, µM (series often up to 46.2 µM), without a hit: top-dose activity change, negative = growth inhibition, usual class: inhibitors | actives 12% (n = 420,000) | AID 686979; also: nearly all actives have a fitted effect of over 55% in size
#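 Cell growth measured by CellTiter-Glo luminescence after a minimum 48 h, 37 C compound exposure with 20 nM CPT in Tdp1-knockout DT40 cells stably expressing hTDP1, seeded 400/well; qHTS titration format.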
# HT1080 IDH1KD tx = kills HT-1080 cells with IDH1 knockdown; actives 2% (n = 360,000); HT-1080 IDH1 knockdown viability, ATP luminescence, 48 h; Potency, µM (series often up to 46.1 µM), inactives show at the highest dose activity, negative = toxicity, hits mostly cytotoxic; AID 686971;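 also: 0% = DMSO wells and -100% = cell-free medium wells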
#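 Viability of IDH1-knockdown HT-1080 fibrosarcoma cells was assessed by CellTiter-Glo after 48 h at 37 °C with titrated compound; concentration-effect curves were classified by fit quality and response size.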
# Numbers without * were called inactive; i = inactive; ? = inconclusive; / = no result given; ! = not confirmed by another sample. Calls follow the shape of the dose curve; as a rule, active = well fitted curve in the direction sought with a large enough effect; inconclusive = small, poorly fitted or top-dose-only effect, or another doubt; inactive = no such curve, though single readings can be large; an effect the other way counts as inactive or inconclusive. Unless noted, % is scaled to controls: 0 for no effect and ±100 for the full control effect; potency is read from the fitted curve at half-maximal effect.
SMILES,KB-V1 cytotox,HT1080-NT tox,KB-3-1 cytotox,DT40 TDP1 no CPT,DT40 TDP1 CPT,HT1080 IDH1KD tx
Cc1ccc(-n2nc3c(=O)n(CCCC(=O)NCCc4ccccc4C)nc(C)c3c2C)cc1,i,0%,i,12µM*,?,-3%
COc1cc2c(NC3CCN(C)CC3)nc(N3CCCN(C)CC3)nc2cc1OCCCCCC(N)=O,/,2%,/,?,7%,3%
CCc1nnc2n1N=C(c1ccc(OC)cc1)CS2,16µM*,?,23µM*,-29%,-2%,?
COc1ccc(C2NC(=O)CCC2[N+](=O)[O-])cc1 (centres undefined),?,-1%,i,1%,19%,-3%
Cc1ccccc1-c1nnc(C2CCN(S(=O)(=O)c3ccc(Cl)cc3)CC2)o1,i,/,i,3.7µM*,5.8µM*,/
O=C(CSc1nc(-c2ccc(F)cc2)[nH]c1-c1ccccc1)Nc1ccccc1,i,/,i,12µM*,18µM*,/
Cc1ccc(S(=O)(=O)N2CCC(=O)N(CCOCc3ccc(C(F)(F)F)cc3)CC2)cc1,?,-4%,i,8.2µM*,4.6µM*,-8%
O=C1[C@H](Cc2ccccc2)NCC=CC[C@H](c2ccc(Cl)cc2)N1Cc1ccc(Cl)cc1,?,?,?,16µM*,23µM*,?
COc1ccc([N+](=O)[O-])cc1NC(=O)C(C)Sc1nc(C)c(C)c(C)n1 (centres undefined),i,-15%,i,23µM*,?,-6%
Cc1ccc(Cl)cc1NC(=O)c1ccc(NC(=O)N2CCSc3ncccc32)cc1,i,/,i,21µM*,?,/
COc1ccc(OCC(=O)N2c3ccccc3CC2C)c([N+](=O)[O-])c1 (centres undefined),i,-1%,i,?,?,2%
CCc1ccc(-n2c(=O)c3c4c(sc3n(Cc3ccccc3C#N)c2=O)CCC4)cc1,i,/,i,-7%,-12%,/
CC(C)c1ccc(NC(=O)C2CCN(c3ncnc4c3nc3n4CCCCC3)CC2)cc1,i,-1%,i,?,?,-14%
COc1ccc(-c2noc(C(C)NC(=O)c3ccco3)n2)cc1OC (centres undefined),i,3%,i,-4%,-2%,3%
CCC(COC(=O)Nc1cccc(C)c1C)NC(=O)OCC(C)C (centres undefined),9.2µM*,-5%,i,-17%,-23%,-15%
O=C(NCCOCCn1c(=O)oc2ccccc21)Nc1ccc(F)cc1F,i,/,i,12µM*,10µM*,/
CC1CCN(C(=O)CCc2nnc3ccc(NCCCN4CCCC4=O)nn23)CC1,?,9%,i,1%,-17%,4%
CCC(C)NC(=O)c1sc2nc(C)c(C(=O)Nc3ccc(C)cc3C)c(-c3ccc(Br)cc3)c2c1N (centres undefined),i,/,i,?,?,/
COc1ccc(CCNC(=O)COc2ccc3c(C)cc(=O)oc3c2)cc1OC,i,?,i,13µM*,?,?
COc1cc(C)ccc1OCCSc1nc(-c2cccc(C)c2)nc2cc(=O)[nH]n12,i,/,i,21µM*,16µM*,/
O=C(Nc1ccc(N2CCN(C(=O)c3ccccc3F)CC2)cc1)c1cncc(Br)c1,/,2%,/,18µM*,?,-15%
CC(C)=C1CCC(C)CC1=NNC(N)=S (centres undefined),i,-2%,i,21µM*,?,-3%
CC1(c2nnc(-c3ccncc3)o2)CC(c2ccc(Cl)cc2)=NO1 (centres undefined),i,2%,i,21µM*,21µM*,-1%
Cc1ccccc1NC(=O)c1ccc(F)c(S(=O)(=O)N2CCCCC2)c1,i,-5%,i,4%,-20%,-1%
COc1cccc(NC(=O)CCCn2c(=O)c3cccn3c3cccnc32)c1,/,/,/,21µM*,?,/
SMILES,KB-V1 cytotox,HT1080-NT tox,KB-3-1 cytotox,DT40 TDP1 no CPT,DT40 TDP1 CPT,HT1080 IDH1KD tx
Cc1ccc(NCC(=O)N/N=C\C(Br)=C\c2ccccc2)cc1,i,?,i,5.8µM*,3.3µM*,16µM*
CCCCn1cnc2cc(NCc3ccccc3Cl)ccc21,i,/,i,?,?,/
O=C(C1CCN(S(=O)(=O)N2CCOCC2)CC1)N1CCN(c2ccc(F)cc2)CC1,i,-15%,i,10µM*,8.2µM*,-9%
CN1CCc2c(sc(NC(=O)Cc3ccc(F)cc3)c2C(N)=O)C1,i,4%,i,7%,20%,7%
O=C(NCCc1ccccc1)C1Cc2c(-c3ccccc3)ccnc2O1 (centres undefined),?,-13%,?,?,?,?
CC(=O)c1cccc(CN2CCCC(C(=O)c3ccc4c(c3)OCO4)C2)c1 (centres undefined),i,2%,i,?,2%,-25%
O=C(COC(=O)c1ccc(Cl)c(S(=O)(=O)N2CCCC2)c1)NCc1ccccc1,i,1%,i,-29%,?,1%
O=C(NNc1cccc(Cl)n1)c1ccccc1CC[N+](=O)[O-],i,-10%,i,?,10µM*,-12%
COC(=O)c1c(C(=O)OC)c2c(-c3ccccc3)cc3cccc1n32,?,-20%,?,?,?,-19%
C=CC[C@H](CC(=O)N(CCO)Cc1ccccc1)C(=O)N[C@@H](COC(=O)[C@H](CC=C)CC(=O)OC(C)(C)C)Cc1c[nH]c2ccccc12,?,?,?,16µM*,15µM*,?
CCN(CC)S(=O)(=O)c1ccc(N2CCCC2)c(NS(=O)(=O)c2ccc(F)cc2)c1,i,-1%,i,15µM*,?,-7%
CCN(c1ccccc1)S(=O)(=O)c1ccc(Cl)c(NC(=O)CN2CCCCCC2)c1,21µM*,?,?,18µM*,21µM*,?
COC(=O)c1ccc(NC(=O)c2cccc(C)c2[N+](=O)[O-])cc1,i,2%,i,-17%,1%,2%
Cc1ccc([N+](=O)[O-])c(OCCCN2CCCCCC2)c1,?,-11%,i,?,?,-2%
CNC(=S)N1CCN(c2c(F)cc3c(=O)c(C(=O)O)cn(C4CC4)c3c2OC)CC1C (centres undefined),i,5%,i,?,?,3%
Cc1ccc(CN(C)C(=O)CN2C(=O)NC3(CCCc4ccccc43)C2=O)c(C)c1 (centres undefined),i,-6%,i,21µM*,?,-24%
Cc1cc(F)ccc1NC(=O)C(c1ccccc1)N1Cc2ccccc2C1=O (centres undefined),/,/,/,-12%,3%,/
